Experimental data from PubChem BioAssay AID1159580 (chemical genetic matrix, 2015).
The campaign covered roughly 5,500 compounds. About 2,000 (36%) were called active. Not shown: some 18% with an inconclusive outcome. Rule as the data show it: active = normalized growth mostly below about 0.91 (no sharp cut-off); inconclusive = no clear call, values can overlap the other calls; inactive = mostly above about 0.92. Some of the results follow.

Experiment: chemical genetic growth profiling, strain panel (AID 1159580);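 also: tested at 20 µM; growth read once vehicle control cultures reached saturation at 30 °C; 1 = growth at the plate median or of vehicle wells; lower values mean less growth of the strain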
Conditions: growth OD

Measured: normalized growth

CCOCN(C(=O)CCl)c1c(C)cccc1CC
inactive: S. cerevisiae deletion strains, locus YJR043C, strain POL32, active compounds read low 0.983 | S. cerevisiae deletion strains, locus YJR075W, strain HOC1, active compounds read low 0.993 | S. cerevisiae deletion strains, locus YKL009W, strain mrt4, active compounds read low 0.989 | S. cerevisiae deletion strains, locus YKL068W, active compounds read low 0.973 | S. cerevisiae deletion strains, locus YKL085W, strain MDH1 (second series), active compounds read low 0.991 | S. cerevisiae deletion strains, locus YKL085W, strain MDH1, active compounds read low 0.991 | S. cerevisiae deletion strains, locus YKL160W, strain elf1, active compounds read low 0.995 | S. cerevisiae deletion strains, locus YKL190W, strain CNB1, active compounds read low 0.983 | S. cerevisiae deletion strains, locus YKR001C, strain vps1, active compounds read low 0.986 | S. cerevisiae deletion strains, locus YKR026C, strain gcn3, active compounds read low 0.985 | S. cerevisiae deletion strains, locus YKR091W, strain srl3, active compounds read low 0.988 | S. cerevisiae deletion strains, locus YLL001W, strain dnm1, active compounds read low 0.989 | S. cerevisiae deletion strains, locus YLL026W, active compounds read low 0.991 | S. cerevisiae deletion strains, locus YLL041C, strain sdh2, active compounds read low 0.988 | S. cerevisiae deletion strains, locus YLR027C, strain aat2, active compounds read low 0.976 | S. cerevisiae deletion strains, locus YLR039C, strain RIC1, active compounds read low 0.994 | S. cerevisiae deletion strains, locus YLR058C, strain SHM2, active compounds read low 0.986 | S. cerevisiae deletion strains, locus YLR102C, strain apc9, active compounds read low 0.974 | S. cerevisiae deletion strains, locus YLR221C, strain rsa3, active compounds read low 0.981 | S. cerevisiae deletion strains, locus YLR258W, strain gsy2, active compounds read low 1.02 | S. cerevisiae deletion strains, locus YLR262C, strain YPT6 (second series), active compounds read low 0.969 | S. cerevisiae deletion strains, locus YLR262C, strain YPT6, active compounds read low 1.01 | S. cerevisiae deletion strains, locus YLR268W, strain sec22, active compounds read low 0.979 | S. cerevisiae deletion strains, locus YLR320W, strain mms22, active compounds read low 0.986 | S. cerevisiae deletion strains, locus YLR330W, strain CHS5, active compounds read low 0.977 | S. cerevisiae deletion strains, locus YLR342W, strain FKS1 (second series), active compounds read low 0.98 | S. cerevisiae deletion strains, locus YLR342W, strain FKS1, active compounds read low 0.978 | S. cerevisiae deletion strains, locus YLR357W, strain rsc2, active compounds read low 0.961 | S. cerevisiae deletion strains, locus YLR370C, strain arc18, active compounds read low 0.995 | S. cerevisiae deletion strains, locus YLR371W, strain rom2, active compounds read low 0.963 | S. cerevisiae deletion strains, locus YLR384C, strain iki3, active compounds read low 0.98 | S. cerevisiae deletion strains, locus YLR418C, strain cdc73, active compounds read low 1.03 | S. cerevisiae deletion strains, locus YML016C, strain PPZ1, active compounds read low 0.992 | S. cerevisiae deletion strains, locus YML032C, strain rad52, active compounds read low 0.969 | S. cerevisiae deletion strains, locus YML120C, strain ndi1, active compounds read low 0.99 | S. cerevisiae deletion strains, locus YML124C, strain tub3, active compounds read low 0.972 | S. cerevisiae deletion strains, locus YMR058W, strain fet3, active compounds read low 0.988 | S. cerevisiae deletion strains, locus YMR078C, strain ctf18, active compounds read low 0.959 | S. cerevisiae deletion strains, locus YMR125W, strain sto1, active compounds read low 0.988 | S. cerevisiae deletion strains, locus YMR129W, active compounds read low 0.982 | S. cerevisiae deletion strains, locus YMR205C, strain PFK2, active compounds read low 0.996 | S. cerevisiae deletion strains, locus YMR223W, strain ubp8, active compounds read low 0.984 | S. cerevisiae deletion strains, locus YMR231W, strain pep5, active compounds read low 0.981 | S. cerevisiae deletion strains, locus YMR263W, strain SAP30, active compounds read low 0.983 | S. cerevisiae deletion strains, locus YMR307W, strain GAS1, active compounds read low 1 | S. cerevisiae deletion strains, locus YNL067W, strain RPL9B, active compounds read low 0.995 | S. cerevisiae deletion strains, locus YNL071W, strain lat1, active compounds read low 0.989 | S. cerevisiae deletion strains, locus YNL128W, strain TEP1, active compounds read low 0.978 | S. cerevisiae deletion strains, locus YNL153C, strain GIM3, active compounds read low 1 | S. cerevisiae deletion strains, locus YNL209W, strain ssb2, active compounds read low 0.998 | S. cerevisiae deletion strains, locus YNL233W, strain BNI4, active compounds read low 0.996 | S. cerevisiae deletion strains, locus YNL248C, strain rpa49, active compounds read low 0.984 | S. cerevisiae deletion strains, locus YNL250W, strain rad50, active compounds read low 0.977 | S. cerevisiae deletion strains, locus YNL271C, strain bni1, active compounds read low 0.994 | S. cerevisiae deletion strains, locus YNL298W, strain CLA4, active compounds read low 0.968 | S. cerevisiae deletion strains, locus YNL307C, strain MCK1, active compounds read low 0.982 | S. cerevisiae deletion strains, locus YNL322C, strain KRE1 (second series), active compounds read low 0.98 | S. cerevisiae deletion strains, locus YNL322C, strain KRE1, active compounds read low 0.982 | S. cerevisiae deletion strains, locus YNR049C, strain mso1, active compounds read low 0.986 | S. cerevisiae deletion strains, locus YNR052C, strain pop2, active compounds read low 0.957 | S. cerevisiae deletion strains, locus YOL006C, strain TOP1, active compounds read low 1.02 | S. cerevisiae deletion strains, locus YOL012C, strain htz1 0.911 | S. cerevisiae deletion strains, locus YOL147C, strain pex11, active compounds read low 0.981 | S. cerevisiae deletion strains, locus YOR001W, strain rrp6, active compounds read low 0.969 | S. cerevisiae deletion strains, locus YOR061W, strain CKA2, active compounds read low 0.999 | S. cerevisiae deletion strains, locus YOR069W, strain VPS5, active compounds read low 0.987 | S. cerevisiae deletion strains, locus YOR070C, strain gyp1, active compounds read low 0.98 | S. cerevisiae deletion strains, locus YOR080W, strain dia2, active compounds read low 0.975 | S. cerevisiae deletion strains, locus YOR083W, strain WHI5, active compounds read low 1 | S. cerevisiae deletion strains, locus YOR106W, strain vam3, active compounds read low 1 | S. cerevisiae deletion strains, locus YOR136W, strain idh2, active compounds read low 0.98 | S. cerevisiae deletion strains, locus YOR144C, strain elg1, active compounds read low 0.961 | S. cerevisiae deletion strains, locus YOR184W, strain ser1, active compounds read low 0.986 | S. cerevisiae deletion strains, locus YOR265W, strain rbl2, active compounds read low 1 | S. cerevisiae deletion strains, locus YOR270C, strain vph1, active compounds read low 1.01 | S. cerevisiae deletion strains, locus YOR290C, strain snf2, active compounds read low 1 | S. cerevisiae deletion strains, locus YOR316C, strain cot1, active compounds read low 0.978 | S. cerevisiae deletion strains, locus YPL051W, strain arl3, active compounds read low 0.99 | S. cerevisiae deletion strains, locus YPL055C, strain LGE1, active compounds read low 1 | S. cerevisiae deletion strains, locus YPL078C, strain atp4, active compounds read low 0.985 | S. cerevisiae deletion strains, locus YPL106C, strain sse1, active compounds read low 1.01 | S. cerevisiae deletion strains, locus YPL240C, strain hsp82, active compounds read low 0.995 | S. cerevisiae deletion strains, locus YPL241C, strain CIN2, active compounds read low 0.99 | S. cerevisiae deletion strains, locus YPR119W, strain clb2, active compounds read low 0.964 | S. cerevisiae deletion strains, locus YPR141C, strain kar3, active compounds read low 0.987 | S. cerevisiae deletion strains, locus YPR163C, strain tif3, active compounds read low 0.958 | S. cerevisiae deletion strains, locus YPR167C, strain met16, active compounds read low 0.987 | S. cerevisiae deletion strains, strain wtn01, active compounds read low 0.967 | S. cerevisiae strains, strain wild type, active compounds read low 0.993
